Assay outcomes from PubChem.
D2 PAM-1 – positive allosteric modulators of human D2 dopamine receptor | P14416 | DiscoveRx D2 beta-arrestin cells, luminescence, 90 min; 100% = 57 uM dopamine signal | AID 624464 | potentiation, % (no concentration beside the values) | hit rate 0.23% among 360,000; in the data active = potentiation above about 50%; inconclusive = mostly about 30% to 49%
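D2 cells co-treated with compound plus 50 nM dopamine (EC20) for 90 min at 37 deg C to detect potentiation. Beta-arrestin recruitment was read as enzyme-fragment luminescence after 1 h at ambient temperature. Full response was set by 57 uM dopamine.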
D2 PAM-2 – D2 dopamine receptor (human) potentiation; P14416; HEK293 T-REx D2, calcium flux, EC20 dopamine potentiation; potentiation, % at 10 µM; hit rate 0.34% among 340,000;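 active = potentiation over 3 SD above the plate norm, cut at about 30% in these data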; note: 0% is about no effect
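Potentiation of an EC20 dopamine calcium response is measured in a force-coupled, tetracycline-inducible Hek293 Trex D2 line. Compound-only kinetic reads over 180 s flag agonists before dopamine addition.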
D2 ag-1 – human D2 receptor agonism in beta-arrestin assay | P14416 | DiscoveRx PathHunter D2 beta-arrestin, luminescence, 90 min; 100% = 57 uM dopamine signal | activation, % (no concentration beside the values) | hit rate 0.084% among 360,000 | AID 624465; in the data active = activation above about 40%; inconclusive = between about 15% and that limit
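Agonist mode: compounds alone added to overnight-plated D2 PathHunter cells for 90 min at 37 C, with 57 uM final dopamine (EC100) defining full response. Beta-arrestin recruitment detected by chemiluminescent reagent, read after 1 h at ambient temperature.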
D2 antag – antagonists of human D2 dopamine receptor; inhibition, % at 10 µM; hit rate 2% among 340,000; HEK293 TREx D2 cells, calcium flux, dopamine EC80; P14416; in the data active = inhibition above about 30%; inactive = below that, where a call was filed; note: 0% is about no effect
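Tetracycline-induced HEK293 TREx cells expressing D2 receptor forced-coupled to calcium signalling, loaded with no-wash calcium dye. Compounds added and calcium flux read 180 s, then dopamine added at EC80 and read a further 180 s.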
D2 ag-2 – activates the human D2 dopamine receptor | P14416 | HEK293 T-REx D2 cells, calcium flux agonist mode | activation, % at 2 µM | hit rate 0.53% among 340,000;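 active = activation over 3 SD above normal in the single-dose calcium agonist read, cut at about 30% in these data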; note: 0% is about no effect
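Agonism is scored from calcium flux in a force-coupled, inducible HEK293 cell line expressing D2, read kinetically for 180 s after compound addition against dopamine controls.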
D3 ag – activates human D3 dopamine receptor beta-arrestin recruitment. shares compounds with D2 ag-2. DiscoveRx D3 beta-arrestin cells, luminescence, 90 min. Potency, µM (top dose mostly 76.9 µM), for the others: at the top dose activation, actives largely listed as activators. hit rate 4% among 2,300. AID 720506;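 note: potency is the fitted concentration of half-maximal effect; 100% = dopamine control response; nearly all actives have a fitted effect of over 70% in size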
Target sequence (P35462 whole entry, looked up): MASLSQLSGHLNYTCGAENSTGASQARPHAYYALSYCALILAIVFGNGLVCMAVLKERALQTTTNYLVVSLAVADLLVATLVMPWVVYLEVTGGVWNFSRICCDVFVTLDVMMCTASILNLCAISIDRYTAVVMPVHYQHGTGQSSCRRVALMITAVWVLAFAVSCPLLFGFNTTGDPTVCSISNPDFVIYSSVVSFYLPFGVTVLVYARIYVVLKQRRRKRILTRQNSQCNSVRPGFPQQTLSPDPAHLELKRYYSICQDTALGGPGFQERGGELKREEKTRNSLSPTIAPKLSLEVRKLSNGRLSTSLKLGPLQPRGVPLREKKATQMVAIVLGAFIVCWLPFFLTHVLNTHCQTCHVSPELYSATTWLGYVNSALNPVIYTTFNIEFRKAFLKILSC
D2 ag-3 – activates human D2 dopamine receptor in D3 counterscreen; shares compounds with D2 ag-2; hit rate 5.9% among 2,300; AID 720507; DiscoveRx PathHunter D2 beta-arrestin, luminescence, 90 min; response scale: percent relative to full dopamine signal; Potency, µM (titrated, usually from 76.9 µM), without a hit: at the top dose activation, actives largely listed as activators; note: potency is the fitted concentration of half-maximal effect; % of control where 0% means no effect; nearly all actives have a fitted effect of over 70% in size
* hit, by the source's call; u = inconclusive; x = no result shown. Most compounds without a hit are left out; they make up all but 2.4% or so of the library. Unless noted, calls come from the whole dose curve; as a rule, active = well fitted activation curve with a large enough effect; inconclusive = small, poorly fitted or top-dose-only effect; inactive = flat fitted curve, though single readings scatter.

SMILES	D2 PAM-1	D2 PAM-2	D2 ag-1	D2 antag	D2 ag-2	D3 ag	D2 ag-3
Cc1ccc(CN(C)C(=O)COC(=O)CSc2cc(C)c3ccccc3n2)cc1	2	-4	-5	-24	0	-3%	0%
COc1cccc(NC(=O)CN(C)C(=O)c2csc3c2CCCC3)c1	-2	x	5	x	x	-6%	-3%
Cc1cccc(C)c1NC(=O)CN1CCN(C(=O)CN2C(=O)NC3(CCCCC3C)C2=O)CC1 (stereo unspecified)	5	-17	1	20	40*	4%	6%
Cc1ccc(C(=O)Nc2ccccc2C(=O)N2CC(C)OC(C)C2)cc1 (stereo unspecified)	-5	x	0	x	x	x	x
Cc1cc(C)n2c(SCC(=O)N(C)C3CCS(=O)(=O)C3)nnc2n1 (stereo unspecified)	-23	-12	-2	28	60*	4%	6%
O=C(CCc1nc2ccccc2c(=O)[nH]1)N1CCN(C/C=C/c2ccccc2)CC1	-11	-31	4	10	19	16%	u
CCN(Cc1ccncc1)C(=O)c1ccccc1NS(=O)(=O)c1ccc(Br)cc1	-12	-4	-4	x	x	0%	1%
CC(C)Oc1ccc(C(=O)Nc2nc3c(s2)CC(C(C)(C)C)CC3)cc1 (stereo unspecified)	x	2	x	x	-2	x	x
Cn1c(N2CCN(c3ccccn3)CC2)nc2c1c(=O)n(Cc1ccc(Cl)cc1)c(=O)n2C	-7	-10	5	49*	47*	18%	u
O=C(CSc1nncs1)NNC(=O)c1ccco1	-4	-5	-4	0	0	-1%	-1%
Cc1nn(C)c(C)c1/C=C(/C(=O)C(C)C)n1cncn1	-12	-6	-2	10	4	-7%	-5%
CC(=O)SC1CC(=O)N(c2c(C)cccc2C)C1=O (stereo unspecified)	-9	-20	-7	27	55*	-17%	-12%
COc1ccc(OCC(O)CN2CCN(c3ncccn3)CC2)cc1 (stereo unspecified)	-19	-20	u	62*	70*	u	u
O=C(/C=C/c1ccco1)N1CCCC(c2ccccc2)C1 (stereo unspecified)	3	-13	0	56*	57*	12%	9%
O=C(CCl)Nc1ncc(S(=O)(=O)c2ccc([N+](=O)[O-])cc2)s1	6	x	u	x	x	x	x
CCOC(=O)c1[nH]c(C)c(C(=O)N2CCOCC2)c1C	-1	3	0	3	1	x	x
O=c1[nH]c(CN2CCN(c3ccccc3)CC2)nc2scc(-c3ccccc3)c12	-10	4	-5	32*	8	u	24%
CCN(C(=O)C1CCC(CNS(=O)(=O)c2cccc3nsnc23)CC1)c1ccccc1 (stereo unspecified)	x	23	x	x	0	x	x
CN(Cc1ccon1)C(=O)C1CCN(C2CCN(CCCc3ccccc3)CC2)CC1	-13	-11	0	20	49*	-4%	24%
Cc1c(NC(=O)c2ccc(-c3ccc(F)cc3)o2)cccc1-c1nc2ncccc2o1	x	-6	x	x	0	x	x
O=C(/C=C/c1ccccc1)NCc1ccco1	-2	12	-6	-16	-1	x	x
COc1ccc(C(=O)NCc2ccco2)cc1S(=O)(=O)N1CCOCC1	-3	-7	-2	10	0	x	x
CC(C(=O)Nc1cccc(S(=O)(=O)N2CCOCC2)c1)N1CCN(C/C=C/c2ccccc2)CC1 (stereo unspecified)	-12	-23	-2	80*	51*	u	22%
CN(C(=O)c1cc(-c2ccccc2O)on1)c1ccccc1	x	10	x	x	-1	x	x
CC1=C/C(=C\C=C(C#N)C#N)N(C)c2ccccc21	-4	-12	-3	-21	32*	-26%	-8%
SMILES	D2 PAM-1	D2 PAM-2	D2 ag-1	D2 antag	D2 ag-2	D3 ag	D2 ag-3
CCCCN(C)CCNC(=O)C1CCN(c2nc3ccc(CC)cc3s2)CC1	x	-5	x	x	2	x	x
O=C(NCCOc1ccc(F)cc1)C1CCC(=O)N(CCN2CCOCC2)C1 (stereo unspecified)	9	2	-6	11	1	x	x
CN(C)S(=O)(=O)c1ccc2c(c1)nnn2CCNC(=O)Nc1ccc(Cl)cc1	x	0	x	x	2	x	x
COc1ccc(-c2c(C#Cc3ccsc3)c3cc(-c4ccc5c(c4)OCCO5)ccc3n2C)cc1	-2	x	-4	x	x	x	x
COc1ccc(Nc2sc(C(=O)c3ccc(Cl)cc3)c(N)c2C(=O)Nc2ccccc2OC)cc1	14	-10	-3	5	28	-12%	2%
O=C(CCn1c(=O)oc2ccccc21)Nc1ccccc1	-12	-2	5	1	1	x	x
COc1ccc(N/C(N)=N/c2nc(C)cc(C)n2)cc1	-5	x	-2	x	x	x	x
O=C(CN1C(=O)c2ccccc2C1=O)Nc1ccccc1N1CCOCC1	-3	-1	4	-18	-1	x	x
N#CC1(NC(=O)CN2CCc3ccccc3C2)CCCC1	0	-32	4	8	16	1%	10%
CCOC(=O)c1ccc(NC(=O)C2CCCN(c3ncnc4onc(C)c34)C2)cc1 (stereo unspecified)	x	6	x	x	0	x	x
CCCN1CCN(CCNC(=O)Nc2ccc(OC)cc2OC)CC1	x	-1	x	x	0	x	x
O=C(CN1CCN(c2ccccn2)CC1)Nc1cc(F)ccc1F	2	-18	11	22	50*	15%	15%
Cc1[nH]n(-c2ccccc2)c(=O)c1C1(C(F)(F)F)C(=O)N(c2ccc(F)cc2)C2=C1C(=O)CC(C)(C)C2 (stereo unspecified)	-15	-10	1	11	5	12%	-6%
COc1cccc(N2CCN(C(=O)c3ccc(CS(=O)c4cccc(Cl)c4)o3)CC2)c1 (stereo unspecified)	x	2	x	x	x	x	x
Cc1ccc(-c2nnc(Sc3nc4ccccc4o3)c3ccccc23)cc1	-6	9	-1	15	1	x	x
O=C(CC1N=C2c3ccccc3N=C(SCc3cccc(F)c3)N2C1=O)NCc1ccc2c(c1)OCO2 (stereo unspecified)	x	-11	x	x	0	x	x
CCN(CC)C(=O)Cn1cc(C(=O)C(=O)N2CCN(Cc3ccccc3)CC2)c2ccccc21	-9	-22	-3	2	58*	-15%	-7%
COc1cccc(CN2CCC(C(=O)N3CCN(c4ccccc4F)CC3)CC2)c1	-10	-8	2	1	26	3%	16%
COc1cc(S(=O)(=O)NCc2ccc3c(c2)OCO3)c(OC)cc1C	-6	1	-1	-8	0	x	x
O=C(NCCCn1ccnc1)C(=O)NCC(c1ccco1)N1CCN(c2ccccc2)CC1 (stereo unspecified)	15	-24	54*	16	63*	20%	u
